Shown are actives, neighbours in structure and some others; about 7.3% of the full set was active somewhere.
AmpC detergent – AmpC beta-lactamase inhibition with detergent present | AID 485294 | Potency, µM (top dose mostly 114 µM), inactives show top-dose activity change, negative = inhibition, most hits filed as inhibitors | actives 0.041% (n = 370,000) | P00811 | AmpC hydrolysis of nitrocefin, absorbance 480 nm, 0.01% Triton;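 further: potency means the concentration at half of the fitted maximal effect; 0% = no-compound wells and -100% = no-enzyme wells; nearly all actives have a fitted effect of over 25% in size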
Target sequence (P00811 whole entry, looked up): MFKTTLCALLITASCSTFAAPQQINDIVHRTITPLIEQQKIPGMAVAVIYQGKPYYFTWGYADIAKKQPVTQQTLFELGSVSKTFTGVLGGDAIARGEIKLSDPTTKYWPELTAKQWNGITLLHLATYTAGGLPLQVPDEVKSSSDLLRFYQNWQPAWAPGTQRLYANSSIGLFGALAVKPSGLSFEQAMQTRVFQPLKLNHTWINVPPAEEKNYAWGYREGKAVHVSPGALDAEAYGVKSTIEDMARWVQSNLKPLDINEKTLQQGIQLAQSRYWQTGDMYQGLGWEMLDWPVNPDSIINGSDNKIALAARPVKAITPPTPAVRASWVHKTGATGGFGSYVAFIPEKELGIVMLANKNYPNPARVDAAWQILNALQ
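AmpC (5.3 nM in the dispensed reagent) in 20 mM phosphate pH 7.0 with 0.01% (detergent screen) or 0.0001% Triton X-100 was preincubated with compounds for 15 min at room temperature. Nitrocefin was then added from an 800 uM solution, and hydrolysis was followed at 480 nm.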
HCMV inh – blocks human cytomegalovirus replication. HFF cells, HCMV-luciferase reporter, 72 h; active compounds read low. activity change, negative = inhibition, % at 57.5 µM. actives 4.5% (n = 410,000); in the data active means activity change below about -60%; inconclusive means no clear call, values can overlap the other calls; inactive means above about -39%; further: on the % scale 0 is the no-effect control and ±100 the full control effect
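Steps: HFFs plated, 16 h 37C; compounds added; HCMV-luciferase added to MOI 1 PFU/cell; 72 h 37C; OneGlo reagent, 5 min room temperature; luminescence read, normalized to controls.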
FMDV inh – antivirals against foot and mouth disease virus. AID 1159524. actives 1.2% (n = 410,000). FMDV antiviral cell-based qHTS. Potency, µM (series often up to 57.9 µM), inactives show at the top dose activity change, negative = inhibition, most hits filed as inhibitors; calls by dose curve; tested in HEK293T cells; further: read-out not given here; potency means the concentration at half of the fitted maximal effect; on the % scale 0 is the no-effect control and ±100 the full control effect; nearly all actives have a fitted effect of over 45% in size
AmpC no deterg – blocks E. coli AmpC beta-lactamase in detergent-free assay; AID 485341; Potency, µM (series often up to 57.1 µM), inactives show at the highest dose activity change, negative = inhibition, actives largely listed as inhibitors; actives 0.52% (n = 330,000); P00811; AmpC nitrocefin hydrolysis, absorbance 480 nm, 0.0001% Triton;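 further: potency means the concentration at half of the fitted maximal effect; plate controls were no compound for no effect and no enzyme for full effect; nearly all actives have a fitted effect of over 20% in size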
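AmpC (5.3 nM in the dispensed reagent) in 20 mM phosphate pH 7.0 with 0.01% (detergent screen) or 0.0001% Triton X-100 was preincubated with compounds for 15 min at room temperature. Nitrocefin was then added from an 800 uM solution, and hydrolysis was followed at 480 nm.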
HCV inhibitor – blocks hepatitis C virus. Huh7.5.1 HCVcc-Cre infection, luciferase reporter, 44 h. Potency, µM (titrated, usually from 41.8 µM), for inactives: top-dose activity change, negative = inhibition, most hits filed as inhibitors. actives 3.4% (n = 340,000). AID 651820; further: potency means the concentration at half of the fitted maximal effect; on the % scale 0 is the no-effect control and ±100 the full control effect
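Reporter virus HCVcc-Cre (~0.5 moi) infects cells exposed to compound; seeding density 1,000 cells/well with 4 h settling beforehand. Luminescence, 15 sec read, taken 44 h post-infection following a 15 min RT substrate incubation.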
HCV inh confirm – HCV inhibition, cherry-pick confirmation; actives 78% (n = 640); Potency, µM (highest dose often 41.8 µM), for inactives: at the highest dose activity, negative = inhibition, actives largely listed as inhibitors; HCVcc-Cre infectious virus cell assay, luciferase, inhibition; shares compounds with HCV inhibitor; AID 720575; further: potency means the concentration at half of the fitted maximal effect; nearly all actives have a fitted effect of over 80% in size
HCV cytotox – host cell cytotoxicity counter-screen for HCV inhibitors; shares compounds with HCV inhibitor; HCV host cell line cytotoxicity counterscreen; Potency, µM (doses to about 41.8 µM), without a hit: top-dose activity change, negative = cytotoxicity, hits mostly inhibitors; actives 22% (n = 640);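 further: potency means the concentration at half of the fitted maximal effect; 44 h compound exposure; on the % scale 0 is the no-effect control and ±100 the full control effect; nearly all actives have a fitted effect of over 55% in size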
* = called active by the depositor; ? = inconclusive; . = not tested or not shown; [ ] = another dose, or the depositor's remark. Unless noted, the call rests on the fitted dose curve; in most records, active means well fitted curve in the direction sought with a large enough effect; inconclusive means small, poorly fitted or top-dose-only effect, or another doubt; inactive means no such curve, though single readings can be large; an effect the other way counts as inactive or inconclusive.

SMILES	AmpC detergent	HCMV inh	FMDV inh	AmpC no deterg	HCV inhibitor	HCV inh confirm	HCV cytotox
N=c1c2c(-c3ccccc3)c(-c3ccccc3)oc2ncn1CCCN1CCOCC1	-4%	12	?	130%	?	.	.
Cc1ncc2c(c1CNC(=O)/C=C/c1cccs1)CCN(C(=O)c1c(C)noc1C)C2	.	.	-5%	.	.	.	.
Cc1ccc(S(=O)(=O)Nc2ccc(O)c3ncccc23)cc1	1%	19	-11%	-32%	?	.	.
CCOC(=O)[C@]12Cc3cc(C)ccc3[C@H]1N(Cc1ccccc1)C(=O)c1ccccc12	.	-13	?	.	-12%[8.37 µM]	.	.
NC(=S)c1cn(C2OC(CO)C(O)C2O)c2ncnc(N)c12 (stereo not given)	-11%	-99*	?	-27%	0.28µM*	0.44µM*	0.44µM*
CCOc1ccccc1CNC(=O)c1cnc2sc(N3CCCCCC3)nn2c1=O	-6%	-28	0%	.	.	.	.
CCCOc1ccc(/C=C/C(=O)Nc2ccc([N+](=O)[O-])cc2)cc1	-1%	-70*	5.6µM*	-24%	3.5µM*	7.9µM*	20µM*
COC(=O)c1cc2c(C)cc3ccc(C)cn3c-2c1C(=O)OC	-4%	-21	0%	72%	4µM*	11µM*	43%
CSc1ccc(CCNC(=O)C(C)n2nc(C)c3sc4ccccc4c3c2=O)cc1 (stereo not given)	-4%	-26	0%	.	.	.	.
O=C(COc1ccccc1F)NCc1ccc(-n2cccc2)cc1	5%	13	-12%	-8%	-1%	.	.
CCC(NC(=O)CCC(=O)N1CCN(S(=O)(=O)c2ccc(C)cc2)CC1)c1ccc(C)cc1 (stereo not given)	-5%	-6	-22%	176%	-29%	.	.
C/C(=N/Nc1nc(-c2ccccc2)cc(-c2ccc(F)cc2)n1)c1cccc(N)c1	-3%	-21	8%	-9%	8.9µM*	14µM*	?
CC(C)N(C(=O)Nc1ccc2nsnc2c1)C(C)C	3%	-101*	0%	-10%	4.5µM*	-16%	35%
COc1cc(NC(C)CCCN)c2ncccc2c1Oc1ccccc1 (stereo not given)	-2%	11	-21%	95%	7.9µM*	20µM*	-18%
CCOc1ccc(NC(=O)c2oc3ccccc3c2NC(=O)Cc2cccc(C)c2)cc1	12%	10	-10%	.	.	.	.
O=C(O)c1ccc(S(=O)(=O)N2CCC(NC(=O)C3CCCCC3)CC2)cc1	?	-4	9%	-15%	-12%	.	.
CCN(CC)CCOC(=O)C(c1ccccc1)C1CCCCC1 (stereo not given)	.	?	-23%	71%	?	14µM*	14%
COC(=O)Cc1[nH]nc2c1C(c1cc(OC)c(OC)c(OC)c1)C(C#N)=C(N)O2 (stereo not given)	0%	-7	-24%	-7%	11%	.	.
CCCn1c(NC(=O)c2cccc(S(=O)(=O)N3CCCC3)c2)nc2ccccc21	?	-97*	32µM*	-22%	5µM*	10µM*	8.9µM*
COc1cccc(/C=N/Nc2cc(Cl)nc(C)n2)c1O	-1%	54	24%	-8%	0%	.	.
Cc1nc2ccc(NC(=O)CCS(=O)(=O)c3ccccc3)cc2s1	14%	-2	44%	-12%	-9%	.	.
COc1cccc(C(=O)NC2CC3CCC(C2)N3Cc2ccccc2)c1 (stereo not given)	?	58	-9%	-17%	7%	.	.
O=C(O)c1cccc(Nc2ccncc2[N+](=O)[O-])c1	3%	44	-9%	-17%	18%	.	.
CCOc1ccccc1OCC(=O)OCC(=O)c1c(N)n(CC(C)C)c(=O)n(C)c1=O	2%	-4	?	42%	?	?	-90%
COc1ccc(/C=N\NC(=O)c2ccccc2Br)cc1COc1c(F)c(F)cc(F)c1F	-13%	-81*	-21%	-36%	5µM*	4.4µM*	22µM*
SMILES	AmpC detergent	HCMV inh	FMDV inh	AmpC no deterg	HCV inhibitor	HCV inh confirm	HCV cytotox
CCn1cc(/C=C/c2cc[n+](C)cc2)c2ccccc21	-6%	-97*	-22%	22%	2.5µM*	1.8µM*	4µM*
C/C(CCc1oc2ccccc2c1-c1ccc(C)o1)=N/O	-9%	-21	-18%	-1%	7.9µM*	25µM*	16%
CC1(C)OC(C)(C)C(=N/O)/C1=N\N	.	-25	.	.	.	.	.
Cc1ccc(OCc2ccc(C(=O)Nc3cc(C)on3)o2)c([N+](=O)[O-])c1	5%	29	-2%	1%	-21%	.	.
Cc1cccc(CNC(=O)c2cnn(-c3nccc(-c4ccccc4C(F)(F)F)n3)c2C)n1	.	.	-10%	.	.	.	.
COc1ccccc1NC(=O)C(=O)NCC(c1cccnc1)N1CCc2ccccc2C1 (stereo not given)	11%	8	-25%	.	.	.	.
Cc1ccc(-c2ccc(CN3C(CC(C)C)C(=O)N(Cc4cn(Cc5ccco5)nn4)CCS3(=O)=O)cc2)cc1 (stereo not given)	.	-7	-11%	.	.	.	.
CC(=O)c1cn(CC(=O)Nc2ccc(C)cc2)c2ccccc12	3%	-16	2%	-6%	?	.	.
CC#CCOC(=O)c1c(C)nc2sc3c(c2c1N)CCC(O)C3 (stereo not given)	0%	?	?	-15%	7.1µM*	22µM*	?
CCOC(=O)c1c(N)sc2c1CCC(CC)C2 (stereo not given)	?	14	-18%	-18%	-5%	.	.
Clc1ccc2c(NCc3ccccc3)ccnc2c1	-10%	-74*	?	-37%	5.6µM*	10µM*	?
CN1CCc2nc(SCCOc3ccccc3)c(C#N)cc2C1	-5%	0	.	42%	3.5µM*	?	6%
C=C(NC(=O)C(=C)NC(=O)c1csc(C2=NC3c4csc(n4)C4NC(=O)c5csc(n5)C(C(C)(O)C(C)O)NC(=O)C5CSC(=N5)/C(=C/C)NC(=O)C(C(C)O)NC(=O)c5csc(n5)C3(CC2)NC(=O)C(C)NC(=O)C(=C)NC(=O)C(=C)NC(=O)C(C(C)C)NC2C=Cc3c(C(C)O)cc(nc3C2O)C(=O)OC4C)n1)C(N)=O (stereo not given)	.	-98*	?	.	4µM*	2.5µM*	3.1µM*
O=C(NC1CCS(=O)(=O)C1)/C(=C/c1ccco1)NC(=O)c1ccccc1 (stereo not given)	-8%	-25	-10%	24%	7.1µM*	0%	18%

Assay outcomes deposited in PubChem by National Center for Advancing Translational Sciences (NCATS).
